This passage reports growth results from PubChem BioAssay (NCI).

Common to all, as to assay: NCI-60 one-dose screen, 48 h (100 = growth as untreated, 0 = no growth, -100 = all killed)
What all share (details): 10 µM unless noted

Assay [1] has as its system SR leukemia.
The subject of assay [2] is RPMI-8226 leukemia.
For assay [3], the system named is OVCAR-8 ovarian.
Assay [4] deals with OVCAR-5 ovarian.
The test system of assay [5] is OVCAR-4 ovarian.
Assay [6] deals with SK-OV-3 ovarian.
Assay [7] has as its system IGROV1 ovarian.
Assay [8] concerns OVCAR-3 ovarian.
For assay [9], the system named is HS 578T breast.
For assay [10], the system named is NCI/ADR-RES ovarian.

SMILES strings stand for the structures. About 83,000 compounds went through this panel and 20% of them were active in at least one assay; those are over-represented in the sample as a whole.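 96-well plates, one dose, 48 hours. Percent growth reported; active if below 10.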 Values without a mark were called inactive. Activity calls are given as the source filed them.

Consider `OC(c1ccccc1)(c1ccccc1)c1ccccc1-c1ccccc1`, for which the growth in assay [1] was 95.2%; in assay [2] it was 82.9%; in assay [3], 96.7%; in [4] it was 94.7%; in [5], 80.4%; in [6], 86.6%. Moreover, the growth in [7] was 91.2%; in assay [8] it was 101%; in assay [9] it was 94.2%; in [10], 85.5%.

Take `CC1(C)C2CC=C(/C=N/NC(=O)C3CCC(=O)N3)C1C2` (stereo not given): the growth in assay [1] was 116%; in assay [2], 103%; in assay [3] it was 105%; in assay [4] it was 107%; in assay [5], 101%; in [6] it was 106%. Further, the growth in assay [7] is 109%; in assay [8], 112%; in [9], 104%; in assay [10] it was 105%.

`CCN(C(=O)N1CCN(c2cc3c(cc2F)c(=O)c(C(=O)O)cn3C2CC2)CC1)c1nc(-c2ccc(C)cc2)cs1`: the growth in assay [1] is 17.2%; in assay [2] it was 14.8%; in assay [3], 11.5%; in assay [4], 21.7%; in [5] it was 31.5%; in [6] it was -10.4% (active). For the same compound, the growth in [7] is 6.38% (active); in assay [8], 9.01% (active); in [9], 18.3%; in assay [10], 2.74% (active).

With `Cn1cc(/C=C2/C(=O)Nc3ccccc32)c2ccccc21`, the growth was 94.9% in assay [1]; 60.5% in [2]; 95.5% in assay [3]; 106% in assay [4]; 86.2% in [5]; 90.4% in [6]. Also, the growth in [7] is 85.1%; in assay [8] it was 90.2%; in assay [9], 89.3%; in [10], 84.7%.

Regarding `COCCCOc1cc(C[C@@H](C[C@H](N)[C@@H](O)C[C@H](C(=O)NCC(C)(C)C(N)=O)C(C)C)C(C)C)ccc1OC`, the growth is 103% in [1]; 111% in [2]; 105% in [3]; 110% in [4]; 101% in assay [5]; 113% in [6]. The growth in [7] was 111%; in [8] it was 116%; in [9], 71.3%; in [10] it was 103%.

On to `CCCCC(=O)Nc1ncc(Cc2ccccc2Cl)s1`, for which the growth in assay [1] was 25.8%; in [2] it was 49.2%; in [3], 49%; in assay [4], 59%; in assay [5], 68.1%; in assay [6] it was 63.3%. For the same compound, the growth in [7] was 45.4%; in [8], 30.1%; in [9], 31.3%; in assay [10] it was 23.7%.

On to `COC(c1ccc2ccccc2c1)C(C)C(F)F` (stereo not given), for which the growth in assay [1] was 92%; in assay [2], 98.8%; in [3] it was 99.4%; in assay [4], 95.5%; in [5], 109%; in assay [6], 87.5%. In addition, the growth in [7] is 100%; in assay [8], 114%; in [9] it was 116%; in [10], 107%.

Regarding `NC(=O)OCCn1cc(-c2nc(-c3c[nH]c4ncccc34)cs2)c2ccccc21`, the growth in assay [1] was 24.2%; in assay [2], 24.9%; in assay [3] it was 41.6%; in assay [4], 58.2%; in [5] it was 71.7%; in assay [6], 41.6%. Moreover, the growth in assay [7] is 41.3%; in assay [8], 27.9%; in assay [9], 41.4%; in assay [10] it was 38.1%.

With `N#Cc1c(-c2ccccc2)c(C#N)c2c(C#N)c(N)nn2c1N`, the growth is 2.65% (active) in assay [1]; 21.2% in [2]; 61.1% in assay [3]; 78% in [4]; 57.7% in assay [5]; 62.2% in assay [6]. Moreover, the growth was 31.9% in [7], 15.5% in assay [8], 27.4% in assay [9] and 29.9% in assay [10].

In the case of `C=CCCC(=O)N1C=CC(=O)[C@H](O)[C@@H]1/C=C/c1ccccc1`, the growth was 43.8% [100 µM] in assay [1]; 54.2% [100 µM] in assay [2]; 37% [100 µM] in assay [3]; 62.2% [100 µM] in [4]; 55.4% [100 µM] in assay [5]; 39.2% [100 µM] in assay [6]. Moreover, the growth is 51% [100 µM] in assay [7], 30.3% [100 µM] in assay [8], 87.6% [100 µM] in [9] and 19.8% [100 µM] in [10].

Turning to `COc1ccc2nc3ccccc3c(NCc3ccc(F)cc3)c2c1`, the growth in [1] was -1.12% (active); in assay [2], -43% (active); in assay [3] it was 19.4%; in [4], 18.1%; in [5], 13.6%; in [6] it was 37.9%. For the same compound, the growth in assay [7] is 8.15% (active); in assay [8] it was 31.2%; in assay [9] it was 26.1%; in assay [10], 15.1%.

For the compound `CC(CN)[C@@H]1CC[C@]2(CO)CC[C@]3(C)[C@H](CC[C@@H]4[C@@]5(C)CCC(N)C(C)(C)[C@@H]5CC[C@]43C)[C@@H]12` (stereo not given in full), the growth was -46.4% (active) in [1]; -38.2% (active) in assay [2]; -78.4% (active) in [3]; -51.4% (active) in assay [4]; -38.9% (active) in assay [5]; 103% in assay [6]. Further, the growth in assay [7] was 62.2%; in [8], -84.2% (active); in assay [9], 4.39% (active); in [10] it was 53.6%.

For `CCOC(=O)c1c2c(n3ccccc13)C(=O)c1ncccc1C2=O`, the growth in assay [1] was 18.6%; in [2] it was 29.2%; in [3], 5.6% (active); in [4], 42.2%; in assay [5], 16.6%; in [6], 22.2%. The growth in assay [7] was 31.8%; in assay [8], -19.8% (active); in assay [9], 52.6%; in [10] it was 4.98% (active).

Consider `C[C@@H]1O[C@@H](O[C@@H]2C[C@H](c3ccc4c(c3O)C(=O)C3=C(C4=O)[C@@]4(O)C(=O)C[C@](C)(O)C[C@@]4(O)C=C3)O[C@H](C)[C@H]2O)C[C@H](O)[C@@H]1O`, for which the growth was 76.7% in assay [1]; 92% in assay [2]; 96.7% in [3]; 102% in [4]; 92% in [5]; 106% in assay [6]. Besides, the growth was 91.2% in [7], 105% in [8], 94.4% in assay [9] and 91.8% in [10].

Take `COc1cc2cc(NCc3ccc(OC(F)F)cc3)nc(C)c2cc1OC`: the growth in assay [1] was 53.1%; in [2], 42.5%; in assay [3], 71.3%; in assay [4] it was 56.1%; in [5], 74.2%; in assay [6], 57.6%. In addition, the growth was 48.2% in assay [7], 77% in assay [8], 77.6% in assay [9] and 56.3% in assay [10].

In the case of `COc1ccc(-c2cn(-c3ccc(Cl)cc3)c(SCC(=O)c3ccc([N+](=O)[O-])cc3)n2)cc1`, the growth in assay [1] is 90.1%; in assay [2], 97.2%; in assay [3], 51.8%; in assay [4], 90.5%; in assay [5], 38.7%; in [6], 85.2%. The growth in [7] is 83%; in [8], 106%; in assay [9], 41%; in [10], 79.5%.

Regarding `CCN(CC)CCCC(C)Nc1ccc2cc(OC)ccc2n1` (stereo not given), the growth is 120% in assay [1]; 97% in assay [2]; 99.8% in assay [3]; 109% in assay [4]; 62% in assay [5]; 113% in [6]. Moreover, the growth was 105% in assay [7], 98.8% in assay [8], 99.9% in assay [9] and 108% in assay [10].

On to `C=C1C(=O)O[C@H]2[C@H]1CC/C(COC(=O)NCc1ccc(Cn3c(=O)sn(-c4ccc(OC)cc4)c3=O)cc1)=C\CC[C@@]1(C)O[C@@H]21`, for which the growth is 27.3% in assay [1]; -3.82% (active) in assay [2]; 75.8% in assay [3]; 83.6% in assay [4]; 35.7% in assay [5]; 105% in assay [6]. In addition, the growth was 46.7% in assay [7], -27.1% (active) in [8], 90.7% in assay [9] and 95.8% in assay [10].

For the compound `CCOC(=O)c1n[nH]n2c1nc(=O)c1cnn(C)c12`, the growth in [1] was 85.3%; in assay [2] it was 101%; in assay [3], 102%; in assay [4] it was 112%; in assay [5], 102%; in assay [6], 101%. Besides, the growth was 108% in [7], 101% in assay [8], 105% in assay [9] and 103% in assay [10].

Take `N#CC(C#N)N=Nc1ccc(Cl)cc1Cl`: the growth is 48.1% in [1]; 50.8% in assay [2]; 94% in assay [3]; 104% in assay [4]; 71.4% in assay [5]; 77% in [6]. Moreover, the growth in assay [7] was 89.5%; in assay [8] it was 62%; in assay [9], 103%; in assay [10], 103%.

For the compound `O=C1N[C@@H]2[C@@H](O)[C@@H](O)[C@H](O)C[C@H]2c2cc3c(c(O)c21)OCCO3`, the growth in [1] is -2.37% (active); in [2] it was -28% (active); in assay [3], -13.8% (active); in assay [4], 3% (active); in assay [5], -8.78% (active); in assay [6] it was -10.9% (active). Also, the growth in assay [7] is -16.7% (active); in assay [8], -13% (active); in assay [9], -9.44% (active); in assay [10] it was -0.441% (active).

Regarding `COc1cc2c3c(c1O)-c1ccccc1[C@@H]1OC(=O)N(CC2)[C@H]31`, the growth in [1] was 98.2%; in assay [2], 99.2%; in assay [3] it was 97.8%; in assay [4] it was 116%; in [5], 105%; in assay [6] it was 106%. Moreover, the growth in assay [7] was 114%; in assay [8], 115%; in [9], 102%; in [10], 104%.

In the case of `CCOC(=O)/C=C/c1c(C)[nH]c(=O)[nH]c1=O`, the growth in assay [1] is 69.6%; in assay [2] it was 110%; in assay [3], 83.2%; in assay [4], 71.8%; in assay [5] it was 97.5%; in assay [6], 99.4%. Besides, the growth in assay [7] was 112%; in [8], 118%; in [9], 105%; in assay [10], 81.9%.

In the case of `O=C(NCc1ccccc1O)c1cccc2ccccc12`, the growth in assay [1] was 64.9%; in assay [2] it was 38.6%; in assay [3], 89.8%; in [4], 108%; in assay [5], 72.7%; in assay [6], 89.5%. Moreover, the growth was 62% in assay [7], 56.4% in assay [8], 66.5% in assay [9] and 79.2% in assay [10].

Consider `CC(C)C[C@@H](C(=O)N[C@H](C(=O)OC1CCCC1)c1ccccc1)[C@H](O)C(=O)NO`, for which the growth in assay [1] is 51.1%; in [2], 29%; in [3] it was 52.7%; in [4], 59.8%; in assay [5], 53%; in assay [6], 67.5%. The growth was 73.4% in [7], 43.4% in assay [8], 74.6% in assay [9] and 101% in [10].

For `COc1ccc2cc(-c3cnc4nonc4n3)ccc2c1`, the growth was 9.96% (active) in assay [1]; 0.566% (active) in assay [2]; 23.9% in assay [3]; 76% in [4]; 50% in assay [5]; 71% in [6]. In addition, the growth in [7] is 60.3%; in assay [8] it was 11.1%; in assay [9], 13.9%; in assay [10], -4.57% (active).
